How the values were obtained:
[1] = target: Serine/threonine-protein kinase PAK 6 (Homo sapiens) (UniProt Q9NQU5); conditions: at 1 µM;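 further: values are mean percent inhibition of PAK6 kinase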
[2] = tested on: Tyrosine-protein kinase ABL1 (Homo sapiens), P00519 [E255K]; conditions: at 0.1 µM
[3] = tested on: Tyrosine-protein kinase ABL1 (Homo sapiens), P00519 [E255K]; conditions: at 1 µM
[4] = tested on: Tyrosine-protein kinase ABL1 (Homo sapiens), P00519 [H396P]; conditions: at 0.1 µM
[5] = tested on: Tyrosine-protein kinase ABL1 (Homo sapiens), P00519 [H396P]; conditions: at 1 µM
[6] = tested on: Tyrosine-protein kinase ABL1 (Homo sapiens), P00519 [M351T]; conditions: at 0.1 µM
[7] = tested on: Tyrosine-protein kinase ABL1 (Homo sapiens), P00519 [M351T]; conditions: at 1 µM
[8] = tested on: Tyrosine-protein kinase ABL1 (Homo sapiens), P00519 [Q252H]; conditions: at 0.1 µM
[9] = tested on: Tyrosine-protein kinase ABL1 (Homo sapiens), P00519 [Q252H]; conditions: at 1 µM
[10] = tested on: Tyrosine-protein kinase ABL1 (Homo sapiens), P00519 [T315I]; conditions: at 0.1 µM
[11] = tested on: Tyrosine-protein kinase ABL1 (Homo sapiens), P00519 [T315I]; conditions: at 1 µM
[12] = tested on: Tyrosine-protein kinase ABL1 (Homo sapiens), P00519 [Y253F]; conditions: at 0.1 µM
[13] = tested on: Tyrosine-protein kinase ABL1 (Homo sapiens), P00519 [Y253F]; conditions: at 1 µM
[14] = target: Tyrosine-protein kinase ABL1 (Homo sapiens) (UniProt P00519); conditions: at 0.1 µM
[15] = target: Tyrosine-protein kinase ABL1 (Homo sapiens) (UniProt P00519); conditions: at 1 µM
[16] = target: ALK tyrosine kinase receptor (Homo sapiens) (UniProt Q9UM73); conditions: at 0.1 µM
[17] = target: ALK tyrosine kinase receptor (Homo sapiens) (UniProt Q9UM73); conditions: at 1 µM
[18] = target: Tyrosine-protein kinase ABL2 (Homo sapiens) (UniProt P42684); conditions: at 0.1 µM
[19] = target: Tyrosine-protein kinase ABL2 (Homo sapiens) (UniProt P42684); conditions: at 1 µM
[20] = target: Tyrosine-protein kinase receptor UFO (Homo sapiens) (UniProt P30530); conditions: at 0.1 µM;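 further: values are mean percent inhibition of AXL from the GSK PKIS screen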
Tyrosine-protein kinase receptor UFO (Homo sapiens), sequence (P30530 whole entry): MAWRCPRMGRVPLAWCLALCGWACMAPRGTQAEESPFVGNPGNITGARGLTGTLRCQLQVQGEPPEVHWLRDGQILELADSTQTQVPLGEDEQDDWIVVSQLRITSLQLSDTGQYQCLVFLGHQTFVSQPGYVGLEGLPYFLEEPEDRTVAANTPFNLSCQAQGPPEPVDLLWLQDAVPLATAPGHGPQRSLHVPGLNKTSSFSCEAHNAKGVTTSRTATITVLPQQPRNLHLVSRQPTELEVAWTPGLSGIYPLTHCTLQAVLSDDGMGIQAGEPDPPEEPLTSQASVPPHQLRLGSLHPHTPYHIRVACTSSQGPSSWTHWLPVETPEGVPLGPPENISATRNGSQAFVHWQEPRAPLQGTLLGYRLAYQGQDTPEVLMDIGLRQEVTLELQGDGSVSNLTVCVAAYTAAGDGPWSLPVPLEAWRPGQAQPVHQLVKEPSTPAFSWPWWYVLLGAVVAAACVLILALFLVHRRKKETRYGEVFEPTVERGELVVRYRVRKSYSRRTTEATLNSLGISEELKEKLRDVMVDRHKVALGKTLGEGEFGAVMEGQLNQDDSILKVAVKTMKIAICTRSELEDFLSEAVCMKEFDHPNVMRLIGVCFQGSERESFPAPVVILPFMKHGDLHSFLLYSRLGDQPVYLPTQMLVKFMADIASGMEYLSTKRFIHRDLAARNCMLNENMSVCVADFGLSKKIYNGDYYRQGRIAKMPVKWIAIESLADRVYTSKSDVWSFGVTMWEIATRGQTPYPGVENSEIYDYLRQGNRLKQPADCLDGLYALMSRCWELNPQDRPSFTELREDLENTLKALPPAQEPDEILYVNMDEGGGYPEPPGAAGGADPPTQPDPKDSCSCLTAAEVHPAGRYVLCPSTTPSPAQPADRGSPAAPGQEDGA

Tyrosine-protein kinase ABL2 (Homo sapiens), sequence (P42684 whole entry): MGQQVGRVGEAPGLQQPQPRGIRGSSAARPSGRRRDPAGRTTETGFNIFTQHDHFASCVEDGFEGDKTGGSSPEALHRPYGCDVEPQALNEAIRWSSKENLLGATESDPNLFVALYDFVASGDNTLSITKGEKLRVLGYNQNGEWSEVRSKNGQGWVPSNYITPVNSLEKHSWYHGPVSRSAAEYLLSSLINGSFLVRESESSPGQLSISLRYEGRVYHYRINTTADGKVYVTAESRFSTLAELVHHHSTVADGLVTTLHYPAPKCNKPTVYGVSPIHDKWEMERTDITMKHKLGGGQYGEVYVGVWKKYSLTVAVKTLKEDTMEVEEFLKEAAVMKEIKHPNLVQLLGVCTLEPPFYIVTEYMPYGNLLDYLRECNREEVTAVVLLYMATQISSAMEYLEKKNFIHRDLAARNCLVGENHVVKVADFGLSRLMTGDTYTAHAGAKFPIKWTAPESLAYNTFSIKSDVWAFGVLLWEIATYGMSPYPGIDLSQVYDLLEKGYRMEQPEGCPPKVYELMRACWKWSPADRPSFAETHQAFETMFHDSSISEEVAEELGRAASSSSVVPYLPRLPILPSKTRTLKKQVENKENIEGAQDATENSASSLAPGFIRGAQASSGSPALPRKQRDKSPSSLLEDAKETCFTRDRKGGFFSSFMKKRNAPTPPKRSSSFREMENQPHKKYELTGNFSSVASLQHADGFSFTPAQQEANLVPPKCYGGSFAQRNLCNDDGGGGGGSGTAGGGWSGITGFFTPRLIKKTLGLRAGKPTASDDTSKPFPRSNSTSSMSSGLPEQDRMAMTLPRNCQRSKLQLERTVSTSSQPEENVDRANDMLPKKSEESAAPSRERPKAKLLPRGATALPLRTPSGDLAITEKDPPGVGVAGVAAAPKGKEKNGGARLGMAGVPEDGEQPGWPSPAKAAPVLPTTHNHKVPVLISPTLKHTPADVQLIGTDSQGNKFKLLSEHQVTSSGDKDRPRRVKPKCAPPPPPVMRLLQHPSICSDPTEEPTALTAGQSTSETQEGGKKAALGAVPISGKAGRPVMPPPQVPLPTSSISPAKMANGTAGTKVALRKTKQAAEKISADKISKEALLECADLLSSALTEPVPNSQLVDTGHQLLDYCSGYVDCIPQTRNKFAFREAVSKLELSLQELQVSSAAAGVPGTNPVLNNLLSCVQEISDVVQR
Serine/threonine-protein kinase PAK 6 (Homo sapiens), sequence (Q9NQU5 whole entry, looked up): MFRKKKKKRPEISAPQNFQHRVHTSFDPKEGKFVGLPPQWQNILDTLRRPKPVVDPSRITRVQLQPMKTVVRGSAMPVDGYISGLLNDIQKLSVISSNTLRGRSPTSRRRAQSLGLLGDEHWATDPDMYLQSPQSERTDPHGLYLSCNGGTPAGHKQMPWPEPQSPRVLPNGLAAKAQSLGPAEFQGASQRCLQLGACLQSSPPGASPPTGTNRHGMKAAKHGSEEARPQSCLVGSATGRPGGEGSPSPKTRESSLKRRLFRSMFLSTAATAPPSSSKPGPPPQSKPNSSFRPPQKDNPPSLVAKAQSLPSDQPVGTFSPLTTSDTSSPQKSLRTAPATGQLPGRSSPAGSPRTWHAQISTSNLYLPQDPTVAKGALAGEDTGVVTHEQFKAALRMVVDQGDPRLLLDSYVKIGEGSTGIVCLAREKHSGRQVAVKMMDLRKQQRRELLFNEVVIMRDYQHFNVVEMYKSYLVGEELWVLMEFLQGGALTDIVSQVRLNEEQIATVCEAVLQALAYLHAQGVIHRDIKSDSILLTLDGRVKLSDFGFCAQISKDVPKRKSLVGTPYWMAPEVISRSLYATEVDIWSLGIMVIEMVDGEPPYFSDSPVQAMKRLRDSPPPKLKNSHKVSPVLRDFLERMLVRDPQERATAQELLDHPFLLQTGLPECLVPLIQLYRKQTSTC
ALK tyrosine kinase receptor (Homo sapiens), sequence (Q9UM73 19-1620 limits assumed): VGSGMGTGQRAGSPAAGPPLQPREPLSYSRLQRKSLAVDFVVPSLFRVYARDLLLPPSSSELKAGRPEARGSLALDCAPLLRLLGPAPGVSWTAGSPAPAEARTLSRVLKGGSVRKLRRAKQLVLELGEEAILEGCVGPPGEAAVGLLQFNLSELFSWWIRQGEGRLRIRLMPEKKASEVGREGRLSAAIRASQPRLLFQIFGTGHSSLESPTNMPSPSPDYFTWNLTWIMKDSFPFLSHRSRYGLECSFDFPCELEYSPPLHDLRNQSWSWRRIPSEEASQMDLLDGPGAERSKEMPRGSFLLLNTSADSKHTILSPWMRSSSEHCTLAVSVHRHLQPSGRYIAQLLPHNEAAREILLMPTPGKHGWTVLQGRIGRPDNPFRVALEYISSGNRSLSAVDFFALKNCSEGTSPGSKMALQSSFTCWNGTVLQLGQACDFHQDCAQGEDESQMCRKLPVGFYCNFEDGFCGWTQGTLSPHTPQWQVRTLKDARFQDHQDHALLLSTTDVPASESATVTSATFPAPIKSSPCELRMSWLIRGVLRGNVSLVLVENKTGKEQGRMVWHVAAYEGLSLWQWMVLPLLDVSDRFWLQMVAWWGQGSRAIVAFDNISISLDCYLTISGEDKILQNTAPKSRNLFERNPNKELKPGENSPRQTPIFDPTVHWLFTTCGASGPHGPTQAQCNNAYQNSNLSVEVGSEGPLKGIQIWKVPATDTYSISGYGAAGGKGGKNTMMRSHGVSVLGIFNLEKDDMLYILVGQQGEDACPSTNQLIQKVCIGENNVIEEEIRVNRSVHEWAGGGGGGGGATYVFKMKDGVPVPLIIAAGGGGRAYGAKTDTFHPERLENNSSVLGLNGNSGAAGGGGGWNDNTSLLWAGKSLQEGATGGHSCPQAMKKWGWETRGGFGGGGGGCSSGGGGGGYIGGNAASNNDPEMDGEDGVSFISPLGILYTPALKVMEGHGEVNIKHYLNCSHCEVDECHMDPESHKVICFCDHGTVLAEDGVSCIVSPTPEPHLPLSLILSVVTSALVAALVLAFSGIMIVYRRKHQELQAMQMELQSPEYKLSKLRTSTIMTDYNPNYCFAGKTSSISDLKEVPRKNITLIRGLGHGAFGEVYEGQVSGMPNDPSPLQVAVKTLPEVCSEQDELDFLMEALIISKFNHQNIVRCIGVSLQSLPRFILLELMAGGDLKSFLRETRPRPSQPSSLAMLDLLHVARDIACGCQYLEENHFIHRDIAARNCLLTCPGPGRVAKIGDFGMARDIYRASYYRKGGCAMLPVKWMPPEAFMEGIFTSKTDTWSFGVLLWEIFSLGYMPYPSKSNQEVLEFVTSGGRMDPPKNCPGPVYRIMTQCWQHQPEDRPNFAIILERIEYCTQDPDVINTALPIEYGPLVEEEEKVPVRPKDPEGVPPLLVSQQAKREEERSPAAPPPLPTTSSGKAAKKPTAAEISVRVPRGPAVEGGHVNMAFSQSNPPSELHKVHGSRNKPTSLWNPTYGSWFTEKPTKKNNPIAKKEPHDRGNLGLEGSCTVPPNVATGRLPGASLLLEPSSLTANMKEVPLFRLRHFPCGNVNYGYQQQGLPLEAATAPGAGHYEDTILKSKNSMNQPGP

SMILES	inhibition [1] [%]	inhibition [2] [%]	inhibition [3] [%]	inhibition [4] [%]	inhibition [5] [%]	inhibition [6] [%]	inhibition [7] [%]	inhibition [8] [%]	inhibition [9] [%]	inhibition [10] [%]	inhibition [11] [%]	inhibition [12] [%]	inhibition [13] [%]	inhibition [14] [%]	inhibition [15] [%]	inhibition [16] [%]	inhibition [17] [%]	inhibition [18] [%]	inhibition [19] [%]	inhibition [20] [%]
NS(=O)(=O)c1ccc(-c2cc3ccncc3cc2OCc2ccccc2)cc1	4.76	2.82	3.92	4.66	6.67	3.16	4.42	4.84	4.61	1.65	3.49	5.3	3.98	3.52	7.38	4.77	15.5	3.51	6.27	-5.69
N#Cc1cccc(Nc2nccc(-c3cnn4ncccc34)n2)c1	-4.67	7.52	33	13.6	51.8	16.2	60.8	15.2	57	8.12	34.2	12.6	49.8	13.6	47.5	4.04	18.7	11.9	44.3	-0.03
NS(=O)(=O)c1ccc(N/N=C2\C(=O)Nc3ccc(Cl)cc32)cc1	7.73	-0.63	5.98	3.92	12.9	1.55	12.6	2.4	9.91	0.91	11.8	1.42	11.1	2.16	10.6	1.16	5.53	5.17	11.6	-1.64
O=C(Nc1ccc(Oc2ccc3[nH]c(NC(=O)c4ccco4)nc3c2)cc1)Nc1cc(C(F)(F)F)ccc1F	6.45	15.2	67.1	60.1	92	72.4	93.2	68.6	91.6	76.3	94.4	38	84	27.9	72.2	-1.81	7.58	35.6	66.4	16.1
[O-][S+]1CCN(Cc2ccc(-c3ccc4ncnc(Nc5ccc(OCc6ccccc6)c(Cl)c5)c4c3)o2)CC1	-2.46	1.62	1.35	1.53	2.74	0.68	2.75	2.06	3.61	0.16	1.03	0.95	2.06	2.3	4.26	2.04	8.58	1.82	3.39	-2.39
OCc1ccc(-c2nc(-c3ccccn3)c(-c3ccc4c(c3)OCO4)[nH]2)cc1	5.51	4	3.72	2.95	3.25	1.06	2.45	3.06	3.19	1.99	0.39	4.74	4.83	8.07	12.3	3.63	8.19	5.94	–	-6.62
CC(C)c1ccc2c(c1)NC(=O)/C2=N/Nc1ccc(S(N)(=O)=O)cc1	-5.25	1.09	12	5.36	33.7	7.06	38	4.4	26.6	1.24	6.52	4.59	28.8	6.22	32.8	-0.35	2.81	3.65	25.7	-0.26
CS(=O)(=O)CCNCc1nc(-c2ccc3ncnc(Nc4ccc(OCc5cccc(C(F)(F)F)c5)cc4)c3c2)cs1	-5.71	0.56	1.8	2.03	2.31	1.36	1.22	1.8	1.75	0.33	1.2	1.32	0.85	3.97	6.56	2.68	6.49	1.49	4.56	-5.39
Cc1ccc(O)cc1Nc1ccnc2ccc(S(C)(=O)=O)cc12	4.09	94.4	95.8	94.8	96.4	90.6	94.3	93	96.3	3.68	18.4	94.9	96.8	81.3	85.5	2.56	8.35	80.8	–	-7.59
Cc1ccc2c(-c3ccnc(Nc4ccc5c(c4)OCCO5)n3)c(-c3ccc(C(F)(F)F)cc3)nn2n1	10.7	2.27	3.32	2.14	3.45	0.52	3.13	1.51	4.16	0.69	-0.15	0.22	4.3	2.59	4.52	2.45	1.5	2.56	5	0.41

Reference: ChEMBL document CHEMBL1961873, “Compounds: GSK PKIS; Assays: Nanosyn kinase panel” (2012)
